Compound activity deposited in PubChem by several laboratories.
TMEM16A inh: mouse TMEM16A channel inhibition, primary screen; AID 588511; normalized B-score (activity score, 25-100; higher = stronger inhibition) at 10 µM; actives 1.2% (n = 310,000); HEK293 TMEM16A/YFP iodide influx fluorescence, ionomycin; Q8BHY3;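 active = ratio plate-corrected score three or more library SD toward inhibition, starting fluorescence score within five deviations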;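 also: score derived from kinetic fluorescence span divided by baseline fluorescence per well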
aSyn 5UTR inh: 5' untranslated region of α-synuclein, MLPCN primary screen | alpha-synuclein 5'UTR reporter, inhibitor activity | inhibition, % (tested at 7.5 µM) | actives 0.82% (n = 300,000); in the data active = inhibition above about 60%;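 also: H4 neuroglioblastoma cells stably carrying SNCA 5'UTR luciferase fusion; 0% = DMSO wells and 100% = positive control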
697 NFkB inh: inhibitors of the PMA/ionomycin-induced NF-kB reporter in 697 B cells | 697 B-cell NF-kB luciferase reporter, 16 h | inhibition, % at 4 µM | actives 0.33% (n = 330,000); in the data active = inhibition above about 35%
KLF5 inh: inhibitors of KLF5 expression | inhibition, % at 5 µM | actives 0.23% (n = 290,000) | AID 1700 | DLD-1 KLF5 promoter-luciferase reporter, luminescence;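 active = inhibition above a per-plate limit of that plate's mean compound inhibition plus 3 SD, cut at about 60% in these data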;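 also: 0% = DMSO wells and 100% = LY294002 at 200 µM; higher means less KLF5 promoter-driven luciferase light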
TMEM16A act: activators or potentiators of mouse TMEM16A chloride channel; Q8BHY3; HEK293 TMEM16A/YFP-H148Q/I152L, iodide quench fluorescence; stronger effect = lower value; B-score at 10 µM; actives 0.3% (n = 340,000); AID 623877;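 active = fluorescence-ratio B-score plate-corrected deviation score at least 3 library SD below zero, with starting fluorescence score within 5 deviations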;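 also: channel opened by trigger with iodide after compound preincubation; score built on the fluorescence ratio of max minus min over baseline; more negative score means more quench and so TMEM16A activation or potentiation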
Jurkat NFkB inh: inhibitors of the PMA/ionomycin-induced NF-kB reporter in Jurkat cells | PMA/ionomycin-induced NF-kB luciferase reporter, luminescence | inhibition, % at 4 µM | actives 0.53% (n = 330,000); in the data active = inhibition above about 50%
The depositor's hits bear a star; i = inactive; · = not tested or not shown. A selection: hits, their analogues and other compounds. The true share with any hit is near 2.5%.

SMILES	TMEM16A inh	aSyn 5UTR inh	697 NFkB inh	KLF5 inh	TMEM16A act	Jurkat NFkB inh
Clc1c(CSc2nc3ccccc3o2)nc2sccn12	i	-117.4	-164.0	-156.4	i	-110.7
CCOC(=O)c1c(NC(=O)c2cc(C(C)C)on2)sc(C(C)=O)c1C	i	-31.3	-7.0	-24.7	-11.9*	-4.8
O=C(NCC1CCN(Cc2ccc(Cl)cc2)CC1)C1CCCN(c2ncnc3c2nc2n3CCCCC2)C1 (stereo unspecified)	i	-26.9	-56.6	-22.3	i	29.0
O=C(Cc1ccccc1F)Nc1nc(-c2cccs2)cs1	25*	-77.8	-114.0	-107.8	i	-60.9
O=C(NNc1nc(-c2ccccc2)cs1)c1ccc(F)cc1	i	76.2*	-4.8	25.2	i	-7.0
COc1cc(-c2cc(=O)c3c(O)c(OC)c(OC)c(O)c3o2)ccc1O	i	87.3*	-0.4	5.1	i	-42.4
Cc1ccc(C)c(Nc2c([N+](=O)[O-])cc(C(=O)N3CC(=O)Nc4ccccc43)cc2[N+](=O)[O-])c1	i	77.6*	9.1	-2.0	i	22.3
COc1ccc(O)c(C(=O)CC(=O)c2ccncc2)c1	·	·	·	·	i	·
O=S(=O)(Cc1cc(Cl)nc(-c2ccncc2)n1)c1ccccc1	i	8.5	17.1	-4.2	-4.66*	-0.6
O=C(CN1CCN(c2ccccc2O)CC1)Nc1ccc2c(c1)OCCCO2	·	·	-11.7	·	i	7.2
COCCn1c(C)cc(C(=O)CSc2nc3ccccc3c(=O)[nH]2)c1C	i	-152.3	-171.8	-43.5	i	-67.0
COc1cc(/C=C/C(=O)OCC(=O)N(CC(C)C)c2c(N)n(Cc3ccccc3)c(=O)[nH]c2=O)ccc1O	·	·	·	·	-21.8*	·
Cc1ccc2c(c1)C1CN(C)CCC1N2Sc1ccccc1[N+](=O)[O-] (stereo unspecified)	i	21.9	16.9	7.2	i	10.3
COc1cc(C2NC(=O)NC(c3ccccc3)=C2C(C)=O)ccc1OCC(=O)O (stereo unspecified)	i	-8.4	-12.2	10.4	i	1.6
O=[N+]([O-])/C=C/c1cn(Cc2ccc(F)cc2)c2ccccc12	i	63.2*	9.1	-6.5	i	-0.5
CC(C)OC(=O)CSc1nnc(-c2cnccn2)n1C	i	-11.9	20.4	0.6	-5.82*	-2.2
CCOc1ccc(C(C)=O)cc1COC(=O)CCc1cc(OC)c(OC)c(OC)c1	i	-9.2	-5.5	-23.6	i	-7.2
CC(C)COP(=O)(OCC(C)C)C(Nc1ccccc1)c1ccccc1 (stereo unspecified)	25*	-4.9	4.7	-11.9	i	-6.4
O=C(c1cccc(S(=O)(=O)N2CCN(c3ccccc3)CC2)c1)N1CCCC(C(F)(F)F)C1 (stereo unspecified)	25*	-1.3	-38.0	·	i	20.5
O=C(CNC(=O)c1ccccc1)N=Nc1c(O)[nH]c2ccc(Br)cc12	i	8.0	-6.5	-70.1	i	-0.7
C=CCC1(CC=C)CCCN1C(=O)c1cc(COc2cncc(Cl)c2)on1	25*	-27.7	-62.4	-7.3	i	21.5
CCOC(=O)C1CCN(C(=O)CSCc2nc(-c3ccc(OCC)cc3)oc2C)CC1	100*	31.2	-16.3	-234.6	i	14.1
Cc1cccc2cc3c(N)c(C#N)sc3nc12	i	83.5*	-2.0	-7.2	i	-14.2
CCCSc1ccc2nc(-c3ccccc3)cn2c1	i	110.9*	-171.9	41.3	i	-47.1
O=C(c1ccccc1NS(=O)(=O)c1ccc([N+](=O)[O-])cc1[N+](=O)[O-])N1O[C@@H]2C=C[C@H]1C2	·	·	4.9	·	i	·
SMILES	TMEM16A inh	aSyn 5UTR inh	697 NFkB inh	KLF5 inh	TMEM16A act	Jurkat NFkB inh
O=c1/c(=C\c2cccn2-c2ccccc2)sc2nc3ccccc3n12	·	·	·	-49.0	i	·
COC(=O)c1cc2c(ccn2-c2ccc(F)cc2)n1CC(C)C	100*	11.2	-6.4	0.3	i	-7.8
COc1ccc(/C=C/C(=O)NC(=S)NN2CCCCC2c2cccnc2)cc1OC (stereo unspecified)	i	9.4	-8.7	-0.8	-4.63*	4.1
CCOC(=O)c1cnc2c(OC)cccc2c1N1CCN(c2ccccc2OC)CC1	i	62.4*	-2.2	-16.1	i	-6.2
O=C1N(Cc2ccc(F)cc2Cl)c2ccccc2C12OCCCO2	i	19.9	21.6	-8.9	i	-1.9
CC(OC(=O)CNC(=O)c1sc2ccccc2c1Cl)c1ccccc1 (stereo unspecified)	·	·	-13.1	·	i	1.9
CC1CCCCN1C(=O)COC(=O)c1cc([N+](=O)[O-])ccc1N1CCOCC1 (stereo unspecified)	i	12.0	27.0	·	i	-1.2
Cc1ccc(CSc2nnc(SCC(=O)N/N=C/c3c(C)nn(-c4ccccc4)c3C)s2)cc1	25*	-114.5	2.9	-34.2	i	-59.2
COc1ccc(-c2csc(NC(=O)c3ccccc3NS(=O)(=O)c3ccc(F)c(F)c3)n2)cc1	100*	73.6*	-7.6	77.8*	i	15.6
O=C(COC(=O)C1(c2ccc(Cl)cc2)CCCC1)Nc1ncc(C(F)(F)F)cc1Cl	100*	-5.0	-23.1	3.4	i	3.7
CCc1ccc2c(c1)C1(NN=C(c3cccc4ccccc34)S1)C(=O)N2 (stereo unspecified)	i	76.3*	10.3	-16.0	i	6.4
CCOc1ccc2c(c1)OC1(CCC(C)C1)CC2=O (stereo unspecified)	i	30.0	-12.9	·	i	-1.4
Cc1ccc(-n2cc(C(=O)c3cc(Cl)ccc3O)cc(C#N)c2=O)cc1	25*	-1.7	-16.2	-22.9	i	1.3
COc1ccc(C2=Nn3c(nnc3-c3ccc(OC)cc3)SC2)cc1	i	99.7*	·	52.7	i	·
c1coc(CNc2nc(-c3cccs3)cs2)c1	i	107.4*	0.8	-53.8	i	-1.7
NCCCn1c(C(=O)c2cc(Cl)c(N)c(Cl)c2)c2ccc([N+](=O)[O-])cc2[n+]1[O-]	i	100.5*	-216.8	·	i	33.5
CCOC(=O)/C(C#N)=C/c1cc(C)n(-c2ccc(Br)cc2)c1C	i	-39.5	0.0	-9.2	·	-15.1
COc1ccc(CNC(=O)[C@H](C)N2C(=O)N3CCc4c([nH]c5ccccc45)[C@@]3(C)C2=O)cc1OC	i	14.6	-9.5	6.9	-13*	13.8
COc1c(C)cc(Br)cc1C(=O)NC(=S)NCc1ccco1	i	-11.9	-10.8	-14.8	i	-8.8
CCOCc1nnc(NC(=O)c2ccc3c(c2)OCO3)s1	i	-51.4	4.3	-53.7	i	-6.1
O=C(OCC(=O)C12CC3CC(CC(C3)C1)C2)c1ccc(O)cc1O	i	-47.1	-84.9	·	i	-42.9
CCOC(=O)C1=C(c2ccccc2)NC(=O)NC1c1ccsc1 (stereo unspecified)	i	-3.6	-18.6	-10.8	i	-6.5
